Calls of active or inactive are those of the source. The calls were made as follows: active = hit-call score of the fitted dose curve at least 0.9, where 1 is the maximum; inactive = score below 0.9.

As a reminder, the AC50 is the midpoint of the concentration-response curve, whichever way the signal moves.

Assay [1] concerns the target Bile acid receptor (Homo sapiens) (UniProt Q96RI1). Put plainly: ATG_IR1_CIS: Attagene CIS-FACTORIAL HepG2 Assay for human Nuclear Receptor Subfamily 1 Group H Member 4 (NR1H4), IR1 submotif (AID 2282946). To be noted: IR1 reporter transcription, actives raise or lower the signal. In outline:
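HepG2 cells transiently transfected with multiplexed cis-element reporter units read endogenous transcription factor activity. After 24 h compound exposure, reporter mRNA was quantified by RT-PCR, fluorescent labelling, HpaI digestion and capillary electrophoresis; bidirectional fitting versus DMSO baseline.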

The nature of assay [2]: ATG_GRE_CIS: Attagene CIS-FACTORIAL HepG2 Assay for human Glucocorticoid Response Elements (GRE) (AID 2282947). To be noted: HepG2 GRE cis-reporter, Attagene multiplex mRNA; actives raise or lower the signal. The method, boiled down: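 Reporter transcripts read by RT-PCR with capillary electrophoresis fluorescence after a 24 h chemical exposure of HepG2 cells transiently transfected with multiple cis-element reporter units. Gain or loss fitted against DMSO.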

Assay [3] can be described thus: ATG_ISRE_CIS: Attagene CIS-FACTORIAL HepG2 Assay for human Interferon Regulatory Factor 1 (IRF1) binding to an Interferon-Stimulated Response Element (ISRE) (AID 2282948). To be noted: HepG2 ISRE cis-reporter (Attagene), mRNA transcription readout; actives raise or lower the signal. In outline: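 Read-out: fluorescent RT-PCR products resolved by capillary electrophoresis, reporting endogenous transcription factor activity via ISRE-driven reporter mRNA in transfected HepG2 cells dosed for 24 h; gain or loss fitted relative to DMSO.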

A short description of assay [4]: ATG_M_32_CIS: Attagene CIS-FACTORIAL HepG2 Assay for M32 Transcription Factor (Internal Marker) (AID 2282949).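 Also: background control marker of the multiplexed CIS panel rather than a real target.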 To be noted: HepG2 Attagene cis-factorial M32 reporter, mRNA; actives raise or lower the signal. In outline: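 HepG2 human liver cells transiently transfected with cis-promoter-driven multiple reporter transcription units, dosed 24 h. Reporter mRNA quantified by RT-PCR, FAM-labelled primer extension, HpaI digest and capillary electrophoresis; bidirectional fit versus DMSO baseline.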

Assay [5] can be described thus: ATG_M_06_CIS: Attagene CIS-FACTORIAL HepG2 Assay for M06 Transcription Factor (Internal Marker) (AID 2282950). Conditions: HepG2 Attagene CIS-FACTORIAL M06 internal marker reporter; actives raise or lower the signal. The method, boiled down:
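Fluorescence-labelled RT-PCR products from cis-promoter reporter units, cut with HpaI and resolved by capillary electrophoresis, give the signal. Cells are human HepG2, dosed for 24 h. Serves as background control, fitted relative to DMSO.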

Assay [6] addresses Hypoxia-inducible factor 1-alpha (Homo sapiens) (UniProt Q16665). Description: ATG_HIF1a_CIS: Attagene CIS-FACTORIAL HepG2 Assay for human Hypoxia Inducible Factor 1 (HIF1A) (AID 2282951). To be noted: HepG2 Attagene cis-factorial HIF1a reporter transcription; actives raise or lower the signal. In outline: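 HepG2 cells transiently transfected with multiplexed cis-promoter reporter units; reporter mRNA read 24 h after dosing by RT-PCR, 6-FAM primer-extension labelling, HpaI digestion and capillary electrophoresis. Bidirectional fit versus DMSO baseline.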

Assay [7] addresses Hepatocyte nuclear factor 6 (Homo sapiens) (UniProt Q9UBC0). Put plainly: ATG_HNF6_CIS: Attagene CIS-FACTORIAL HepG2 Assay for human Hepatocyte Nuclear Factor 6 (HNF6) (AID 2282952). To be noted: HepG2 Attagene cis-factorial HNF6 reporter transcription; actives raise or lower the signal. In outline: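 Readout: fluorescent reporter-transcript fragments resolved by capillary electrophoresis after RT-PCR, reflecting endogenous factor activity in transfected HepG2. Exposure 24 h. Gain or loss of signal fitted bidirectionally against DMSO.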

The target in assay [8] is Heat shock factor protein 1 (Homo sapiens) (UniProt Q00613). Put plainly: ATG_HSE_CIS: Attagene CIS-FACTORIAL HepG2 Assay for human Heat Shock Transcription Factor 1 (HSE) (AID 2282953). Conditions: HepG2 HSE cis-reporter, Attagene RNA transcription; actives raise or lower the signal. The method, boiled down:
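After a 24 h incubation with test chemical, transfected HepG2 cells were harvested for RNA; reporter transcripts were measured by RT-PCR and capillary electrophoresis. Values reflect gain or loss of signal relative to DMSO.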

The nature of assay [9]: ATG_MRE_CIS: Attagene CIS-FACTORIAL HepG2 Assay for human Metal Responsive Element (MRE) (AID 2282954). To be noted: HepG2 MRE cis-reporter transcription, Attagene multiplex; actives raise or lower the signal. The method, boiled down:
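Endogenous MRE-dependent transcription read as reporter mRNA in transiently transfected human HepG2 cells at 24 h. RNA reverse-transcribed, PCR-amplified, labelled and resolved by capillary electrophoresis; gain or loss relative to DMSO.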

For assay [10], the target named is Paired box protein Pax-6 (Homo sapiens) (UniProt P26367). Description: ATG_Pax6_CIS: Attagene CIS-FACTORIAL HepG2 Assay for human Paired Box 6 (PAX6) (AID 2282956). Conditions: HepG2 CIS-FACTORIAL PAX6 reporter transcription, RNA readout; actives raise or lower the signal. In outline: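 Readout: reporter transcript fluorescence after RT-PCR and capillary electrophoresis. Cells: HepG2, transiently transfected with cis-regulated MRTUs. Exposure 24 h. Gain or loss of signal fitted bidirectionally relative to DMSO.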

The nature of assay [11]: ATG_PXRE_CIS: Attagene CIS-FACTORIAL HepG2 Assay for human Pregnane X Receptor Element (PXRE) (AID 2282957). To be noted: HepG2 Attagene CIS-FACTORIAL PXRE reporter, mRNA; actives raise or lower the signal. The method, boiled down: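 Read-out: fluorescence of reporter-specific RT-PCR products resolved by capillary electrophoresis, fitted bidirectionally relative to DMSO. Human HepG2 liver cells carried transfected cis-promoter reporter units and were exposed to chemicals for 24 h.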

Assay [12] is described as follows: ATG_PPRE_CIS: Attagene CIS-FACTORIAL HepG2 Assay for human Peroxisome Proliferator-activated Response Element (PPRE) (AID 2282958). To be noted: HepG2 PPRE cis-element reporter, Attagene transcription factor profiling; actives raise or lower the signal. In outline: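 HepG2 cells transiently transfected with multiplexed cis-element reporter units measure endogenous transcription factor activity. After 24 h compound exposure, reporter mRNA is quantified by RT-PCR, 6-FAM labeling, HpaI digestion and capillary electrophoresis; bidirectional fits are made against DMSO baseline.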

A short description of assay [13]: ATG_RORE_CIS: Attagene CIS-FACTORIAL HepG2 Assay for human RAR-related Orphan Receptor Element (RORE) (AID 2282959). To be noted: HepG2 Attagene cis-factorial RORE reporter, mRNA; actives raise or lower the signal. The method, boiled down: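 HepG2 cells transiently transfected with multiple cis-element reporter transcription units, exposed to chemical for 24 h. Reporter mRNA quantified by RT-PCR, 6-FAM primer-extension labeling, HpaI digestion and capillary electrophoresis; bidirectional fit versus DMSO baseline.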

Assay [14] in a line: ATG_Sox_CIS: Attagene CIS-FACTORIAL HepG2 Assay for human SRY-box transcription factor (SOX) (AID 2282960). To be noted: HepG2 Attagene cis-factorial SOX reporter, mRNA; actives raise or lower the signal. The method, boiled down: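 HepG2 cells transiently transfected with cis-element-driven multiple reporter transcription units, dosed 24 h; reporter mRNA measured by RT-PCR, FAM labelling, HpaI digestion and capillary electrophoresis. Bidirectional fit versus DMSO baseline.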

Assay [15] addresses Transcription factor Sp1 (Homo sapiens) (UniProt P08047). Description: ATG_Sp1_CIS: Attagene CIS-FACTORIAL HepG2 Assay for human Specificity Protein 1 (Sp1) (AID 2282961). Conditions: HepG2 Sp1 cis-reporter transcription, actives raise or lower the signal. The method, boiled down:
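HepG2 cells transiently transfected with multiple reporter transcription units driven by cis-regulatory elements; Sp1-responsive reporter mRNA measured 24 h after dosing by RT-PCR and capillary electrophoresis fluorescence, fitted bidirectionally against DMSO baseline.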

A short description of assay [16]: ATG_SREBP_CIS: Attagene CIS-FACTORIAL HepG2 Assay for human Sterol Regulatory Element Binding (SREBP) (AID 2282962). Conditions: HepG2 Attagene cis-factorial SREBP reporter, mRNA; actives raise or lower the signal. In outline: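 Readout: fluorescent reporter-transcript peaks resolved by capillary electrophoresis after RT-PCR. Cells were human HepG2 carrying transfected cis-promoter reporter constructs, dosed for 24 h. Gain or loss of signal was fitted against DMSO controls.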

The target of assay [17] is Signal transducer and activator of transcription 3 (Homo sapiens) (UniProt P40763). Description: ATG_STAT3_CIS: Attagene CIS-FACTORIAL HepG2 Assay for human Signal Transducer and Activator of Transcription 3 (STAT3) (AID 2282963). Conditions: HepG2, Attagene cis-factorial STAT3 reporter transcription; actives raise or lower the signal. The method, boiled down: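 Readout is reporter transcript quantified by RT-PCR and capillary electrophoresis, with 6-FAM primer extension and HpaI digestion. Total RNA is taken 24 h after dosing transiently transfected HepG2 carrying cis-regulated reporter units. Bidirectional fit against DMSO.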

Assay [18] in a line: ATG_TA_CIS: Attagene CIS-FACTORIAL HepG2 Assay for human TA Basal Promoter (AID 2282964). To be noted: HepG2 Attagene CIS-factorial TA basal promoter reporter; actives raise or lower the signal. The method, boiled down:
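Multiplexed mRNA reporter assay, HepG2, 24 h. Reporter cDNA amplified, 6-FAM primer-extended, HpaI-cut, CE-sized; DMSO = negative control and baseline.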

Assay [19] is described as follows: ATG_TCF_b_cat_CIS: Attagene CIS-FACTORIAL HepG2 Assay for human T-Cell-Factor with beta-catenin (TCF/b-cat) (AID 2282965). To be noted: HepG2 TCF/beta-catenin cis-reporter transcription, actives raise or lower the signal. The method, boiled down:
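Endogenous TCF/LEF activity read as reporter transcript level via RT-PCR and capillary electrophoresis fluorescence in transfected HepG2, 24 h exposure; gain or loss of signal fitted against DMSO controls.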

Assay [20] in a line: ATG_PBREM_CIS: Attagene CIS-FACTORIAL HepG2 Assay for human Phenobarbital-responsive Enhancer Module (PBREM) (AID 2282955). To be noted: HepG2 PBREM cis-reporter, Attagene multiplexed transcription; actives raise or lower the signal. The method, boiled down:
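HepG2 cells transiently transfected with multiple cis-regulated reporter transcription units; endogenous factor activity at the PBREM element measured as reporter mRNA 24 h after dosing, via RT-PCR and capillary electrophoresis of fluorescent fragments; bidirectional fitting versus DMSO.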

Chain of Bile acid receptor (Homo sapiens) (Q96RI1 whole entry, looked up): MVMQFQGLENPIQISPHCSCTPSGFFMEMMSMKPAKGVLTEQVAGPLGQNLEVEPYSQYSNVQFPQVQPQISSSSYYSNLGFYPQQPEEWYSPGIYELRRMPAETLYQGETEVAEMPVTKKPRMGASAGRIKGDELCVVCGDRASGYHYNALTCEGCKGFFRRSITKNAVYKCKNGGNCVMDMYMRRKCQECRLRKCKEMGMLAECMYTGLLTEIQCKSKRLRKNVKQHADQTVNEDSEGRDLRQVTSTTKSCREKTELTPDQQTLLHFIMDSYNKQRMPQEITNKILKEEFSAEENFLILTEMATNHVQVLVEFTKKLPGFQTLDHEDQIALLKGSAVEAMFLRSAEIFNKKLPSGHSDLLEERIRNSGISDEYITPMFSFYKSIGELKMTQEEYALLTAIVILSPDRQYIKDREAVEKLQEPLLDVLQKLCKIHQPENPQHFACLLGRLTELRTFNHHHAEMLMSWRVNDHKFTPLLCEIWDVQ
Chain of Hepatocyte nuclear factor 6 (Homo sapiens) (Q9UBC0 whole entry, looked up, the tested form may be a part): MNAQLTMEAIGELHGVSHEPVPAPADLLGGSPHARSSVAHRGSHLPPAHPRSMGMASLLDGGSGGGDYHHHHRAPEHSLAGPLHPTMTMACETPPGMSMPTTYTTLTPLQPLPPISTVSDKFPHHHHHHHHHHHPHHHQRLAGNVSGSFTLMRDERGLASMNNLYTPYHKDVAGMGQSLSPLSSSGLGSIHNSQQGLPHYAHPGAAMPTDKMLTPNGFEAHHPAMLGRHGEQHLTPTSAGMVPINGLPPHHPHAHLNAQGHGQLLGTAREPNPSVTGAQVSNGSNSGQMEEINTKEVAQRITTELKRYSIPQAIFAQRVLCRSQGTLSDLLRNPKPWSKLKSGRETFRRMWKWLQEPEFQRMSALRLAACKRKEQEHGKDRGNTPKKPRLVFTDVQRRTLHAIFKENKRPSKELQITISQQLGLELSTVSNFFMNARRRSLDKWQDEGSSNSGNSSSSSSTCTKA
Chain of Paired box protein Pax-6 (Homo sapiens) (P26367 whole entry, looked up): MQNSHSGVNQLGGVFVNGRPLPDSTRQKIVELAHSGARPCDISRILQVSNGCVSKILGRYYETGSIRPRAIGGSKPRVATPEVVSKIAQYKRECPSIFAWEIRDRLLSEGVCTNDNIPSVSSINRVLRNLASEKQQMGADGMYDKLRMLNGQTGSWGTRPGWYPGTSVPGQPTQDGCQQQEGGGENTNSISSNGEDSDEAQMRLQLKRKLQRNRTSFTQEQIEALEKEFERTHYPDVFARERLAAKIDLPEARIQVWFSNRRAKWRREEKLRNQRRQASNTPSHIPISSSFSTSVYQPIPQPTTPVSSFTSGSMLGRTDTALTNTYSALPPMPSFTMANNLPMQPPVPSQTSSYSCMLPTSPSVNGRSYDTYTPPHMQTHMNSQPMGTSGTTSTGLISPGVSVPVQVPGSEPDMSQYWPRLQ
Chain of Transcription factor Sp1 (Homo sapiens) (P08047 whole entry, looked up): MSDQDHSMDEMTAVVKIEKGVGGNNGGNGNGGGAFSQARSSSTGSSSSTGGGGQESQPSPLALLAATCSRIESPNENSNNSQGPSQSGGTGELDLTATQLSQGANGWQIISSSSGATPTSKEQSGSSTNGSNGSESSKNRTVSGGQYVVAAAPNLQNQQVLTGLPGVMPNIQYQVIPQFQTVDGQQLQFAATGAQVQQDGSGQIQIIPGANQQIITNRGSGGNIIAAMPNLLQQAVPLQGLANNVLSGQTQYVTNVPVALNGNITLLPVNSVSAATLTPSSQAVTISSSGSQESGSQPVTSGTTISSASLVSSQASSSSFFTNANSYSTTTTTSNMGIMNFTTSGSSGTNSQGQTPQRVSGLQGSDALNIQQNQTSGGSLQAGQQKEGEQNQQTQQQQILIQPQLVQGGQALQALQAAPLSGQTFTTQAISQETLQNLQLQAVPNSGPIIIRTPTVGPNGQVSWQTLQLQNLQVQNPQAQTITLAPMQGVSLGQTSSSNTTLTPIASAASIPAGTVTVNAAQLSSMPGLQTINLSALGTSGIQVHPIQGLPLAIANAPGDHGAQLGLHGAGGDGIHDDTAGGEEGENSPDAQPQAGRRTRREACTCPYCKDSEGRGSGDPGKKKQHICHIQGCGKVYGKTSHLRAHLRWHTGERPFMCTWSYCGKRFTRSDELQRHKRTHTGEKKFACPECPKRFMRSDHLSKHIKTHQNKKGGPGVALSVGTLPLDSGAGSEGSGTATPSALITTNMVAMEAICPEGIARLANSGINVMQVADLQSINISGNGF
Chain of Hypoxia-inducible factor 1-alpha (Homo sapiens) (Q16665 whole entry, looked up): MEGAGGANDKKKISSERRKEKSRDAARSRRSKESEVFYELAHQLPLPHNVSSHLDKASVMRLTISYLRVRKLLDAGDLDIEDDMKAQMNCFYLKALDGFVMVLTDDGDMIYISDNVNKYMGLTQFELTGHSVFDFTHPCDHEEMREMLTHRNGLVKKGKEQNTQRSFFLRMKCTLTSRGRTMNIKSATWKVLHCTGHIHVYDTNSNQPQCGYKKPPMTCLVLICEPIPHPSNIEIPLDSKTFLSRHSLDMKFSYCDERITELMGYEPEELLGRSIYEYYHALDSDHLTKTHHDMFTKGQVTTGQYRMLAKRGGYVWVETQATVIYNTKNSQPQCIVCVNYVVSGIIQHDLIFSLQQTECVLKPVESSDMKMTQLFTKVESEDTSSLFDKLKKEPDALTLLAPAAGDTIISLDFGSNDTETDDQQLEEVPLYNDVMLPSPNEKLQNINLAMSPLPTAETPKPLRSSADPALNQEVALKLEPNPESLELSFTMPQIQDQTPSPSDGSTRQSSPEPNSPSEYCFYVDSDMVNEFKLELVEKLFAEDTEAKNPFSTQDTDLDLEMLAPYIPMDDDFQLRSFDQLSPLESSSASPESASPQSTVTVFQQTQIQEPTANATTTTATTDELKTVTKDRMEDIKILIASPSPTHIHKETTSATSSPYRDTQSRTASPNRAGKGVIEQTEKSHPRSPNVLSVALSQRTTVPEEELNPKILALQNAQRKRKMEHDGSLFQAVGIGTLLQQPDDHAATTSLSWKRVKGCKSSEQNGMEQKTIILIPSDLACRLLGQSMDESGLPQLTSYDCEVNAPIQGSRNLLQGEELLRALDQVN
Chain of Signal transducer and activator of transcription 3 (Homo sapiens) (P40763 whole entry, looked up): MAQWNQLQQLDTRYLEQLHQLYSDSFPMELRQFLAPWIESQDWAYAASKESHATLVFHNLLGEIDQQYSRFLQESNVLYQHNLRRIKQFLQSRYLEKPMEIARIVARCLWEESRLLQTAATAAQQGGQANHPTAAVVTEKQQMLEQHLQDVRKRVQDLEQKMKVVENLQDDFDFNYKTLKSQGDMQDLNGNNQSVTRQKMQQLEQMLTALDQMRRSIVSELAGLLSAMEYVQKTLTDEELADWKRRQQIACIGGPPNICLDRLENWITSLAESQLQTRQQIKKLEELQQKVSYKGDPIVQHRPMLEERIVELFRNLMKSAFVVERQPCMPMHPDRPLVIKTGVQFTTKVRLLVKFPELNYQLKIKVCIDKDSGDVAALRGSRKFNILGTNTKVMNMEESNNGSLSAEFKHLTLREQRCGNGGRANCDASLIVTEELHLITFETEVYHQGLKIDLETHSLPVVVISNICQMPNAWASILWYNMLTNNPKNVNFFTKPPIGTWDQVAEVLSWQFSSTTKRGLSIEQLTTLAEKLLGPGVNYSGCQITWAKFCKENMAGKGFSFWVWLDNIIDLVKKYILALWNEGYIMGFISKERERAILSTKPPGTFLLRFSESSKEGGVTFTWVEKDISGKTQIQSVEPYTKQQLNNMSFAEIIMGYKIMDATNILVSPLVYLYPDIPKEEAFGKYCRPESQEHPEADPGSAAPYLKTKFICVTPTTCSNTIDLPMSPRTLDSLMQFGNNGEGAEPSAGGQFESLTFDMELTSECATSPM
Chain of Heat shock factor protein 1 (Homo sapiens) (Q00613 whole entry, looked up): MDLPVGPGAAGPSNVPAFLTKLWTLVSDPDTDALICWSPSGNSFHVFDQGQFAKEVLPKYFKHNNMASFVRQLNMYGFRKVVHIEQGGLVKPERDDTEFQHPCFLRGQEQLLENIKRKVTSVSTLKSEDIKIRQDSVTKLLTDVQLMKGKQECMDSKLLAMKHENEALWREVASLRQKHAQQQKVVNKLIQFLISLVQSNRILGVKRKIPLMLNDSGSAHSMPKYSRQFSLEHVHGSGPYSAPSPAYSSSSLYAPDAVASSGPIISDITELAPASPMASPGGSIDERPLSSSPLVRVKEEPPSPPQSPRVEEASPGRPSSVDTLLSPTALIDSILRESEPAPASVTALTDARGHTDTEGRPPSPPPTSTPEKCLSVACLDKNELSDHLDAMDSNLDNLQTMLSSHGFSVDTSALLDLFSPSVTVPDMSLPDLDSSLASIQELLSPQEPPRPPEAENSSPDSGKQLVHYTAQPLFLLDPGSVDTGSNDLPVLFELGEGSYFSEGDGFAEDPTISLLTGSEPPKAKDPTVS

As for `COC(F)(F)C(F)(C(F)(F)F)C(F)(F)F`, the call in [1], in [2], in assay [3], in assay [4], in [5] and in assay [6] was inactive. The result in [7], in assay [8], in [9], in assay [10], in assay [11] and in assay [12] was inactive. The result in assay [13], in [14], in [15], in [16], in assay [17] and in [18] was inactive. For the same compound, the call in assay [19] was inactive.
Regarding `CC(=O)OC(C)C`, the outcome in assay [1], in assay [2], in assay [3], in [4], in assay [5] and in assay [6] was inactive. Also, the call in assay [7], in assay [8], in [9], in assay [10], in assay [12] and in assay [13] was inactive. Also, the compound was called inactive in assay [14], in assay [15], in [17], in assay [18] and in [19]. Also, the AC50 in [11] is 100 µM (active).
Take `FC(F)=C(F)OC(F)(F)C(F)(F)C(F)(F)F`: the compound was classed as inactive in assay [1], in [2], in assay [3], in assay [4], in [5] and in assay [6]. Further, the compound was called inactive in [7], in assay [8], in [9], in assay [20], in assay [10] and in assay [12]. The compound was classed as inactive in [13], in assay [14], in [15], in [16], in assay [17] and in assay [18].
For the compound `COCC(C)N` (stereo unspecified), the call in assay [1], in assay [2], in assay [3], in [4], in assay [5] and in assay [6] was inactive. For the same compound, the call in assay [7], in [8], in assay [9], in assay [20], in assay [10] and in [12] was inactive. Moreover, the compound was classed as inactive in [13], in [14], in assay [15], in [16], in [17] and in [19]. Besides, the half-maximal activity concentration (AC50) in [11] is 83.6 µM (active).
As to `CC(C)=CC1CC(C)CCO1` (stereo unspecified), the compound was classed as inactive in assay [1], in assay [2], in [3], in assay [4], in assay [5] and in assay [6]. Further, the result in [7], in [8], in assay [9], in assay [10], in assay [11] and in [12] was inactive. For the same compound, the outcome in [13], in assay [15], in [16], in [17], in [18] and in [19] was inactive.
`CCOc1nc(F)cc2nc(S(=O)(=O)Nc3c(Cl)cccc3C(=O)OC)nn12`: the compound was classed as inactive in assay [1], in [2], in assay [3], in [4], in [5] and in assay [6]. In addition, the compound was called inactive in assay [7], in assay [8], in [9], in [20], in assay [10] and in assay [12]. The compound was classed as inactive in assay [13], in [14], in assay [15], in assay [16], in assay [17] and in assay [18]. For the same compound, the compound was called inactive in [19]. Also, in [11], the AC50 is 7.46 µM (active).
With `CC(=O)[C@@]1(O)CC[C@H]2[C@@H]3C[C@H](C)C4=CC(=O)C=C[C@]4(C)[C@@]3(F)[C@@H](O)C[C@@]21C`, the outcome in [1], in [3], in assay [4], in assay [5], in assay [6] and in assay [7] was inactive. Besides, the compound was called inactive in [8], in [9], in assay [20], in assay [10], in [11] and in [12]. Also, the outcome in [14], in [15], in assay [16], in [17], in assay [18] and in assay [19] was inactive. Also, the AC50 in [2] is 0.0821 µM (active).

These data come from PubChem BioAssay (EPA / NIEHS).
